Data from PubChem BioAssay (EPA / NIEHS).
Inconclusive results are not listed. Calls of active or inactive are those of the source. How the source made its calls, unless noted: active means hit-call score of the fitted dose curve at least 0.9, where 1 is the maximum; inconclusive means response in the unintended direction; inactive means score below 0.9.

target: mouse Estrogen Receptor alpha (Era), Esr1 (gene 13982) (UniProt P19785); assay: NVS_NR_mERa: NovaScreen (NVS) Nuclear Receptor Binding Assay for mouse Estrogen Receptor alpha (Era) (AID 2283378);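 further: hit means loss of bound radioligand signal relative to DMSO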
Sequence (P19785 whole entry, looked up): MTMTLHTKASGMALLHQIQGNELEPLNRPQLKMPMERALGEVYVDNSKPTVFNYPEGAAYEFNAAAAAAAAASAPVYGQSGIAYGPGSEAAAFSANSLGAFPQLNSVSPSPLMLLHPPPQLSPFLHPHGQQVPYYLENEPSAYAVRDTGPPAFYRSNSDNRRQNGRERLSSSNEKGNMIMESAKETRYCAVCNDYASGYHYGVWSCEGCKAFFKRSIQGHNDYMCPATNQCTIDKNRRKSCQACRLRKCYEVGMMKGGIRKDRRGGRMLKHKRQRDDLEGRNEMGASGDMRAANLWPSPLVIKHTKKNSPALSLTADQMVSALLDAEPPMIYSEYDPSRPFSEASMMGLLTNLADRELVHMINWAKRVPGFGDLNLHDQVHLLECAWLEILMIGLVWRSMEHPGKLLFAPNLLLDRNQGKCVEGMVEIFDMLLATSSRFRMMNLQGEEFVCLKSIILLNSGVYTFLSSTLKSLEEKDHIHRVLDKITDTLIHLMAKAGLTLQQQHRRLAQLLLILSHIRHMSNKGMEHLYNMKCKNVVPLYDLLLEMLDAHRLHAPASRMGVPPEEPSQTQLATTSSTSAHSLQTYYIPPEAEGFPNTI
Outline: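 Cell-free radioligand binding with extracted mouse Era protein; competitive displacement of radiolabelled ligand, read by filter-based scintillation counting 18 hours after dosing. Loss of signal versus DMSO baseline taken as binding; single screening concentration 25 uM, actives followed in concentration series.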

outcome, inactive:
O=CN1CCCCC1, C=C[C@](C)(O)CC[C@@H]1[C@@]2(C)CCCC(C)(C)[C@@H]2CC[C@@]1(C)O, CC(C)(C)C(=O)CCc1ccc(Cl)cc1, O=C(O)c1ccccc1Nc1cccc(C(F)(F)F)c1, CCOC(=O)N1CCC(=C2c3ccc(Cl)cc3CCc3cccnc32)CC1, O=C(O)CCCCCCCCCC(=O)O, CC(C)c1ccc2c(c1)CC[C@H]1[C@](C)(CN)CCC[C@]21C, C=CC(C)(CCC=C(C)C)OC(=O)CC(C)C (stereo not given), [Cl][Bi]([Cl])([c]1ccccc1)([c]1ccccc1)[c]1ccccc1, CCC(Cc1ccccc1)(C(=O)c1ccc(N2CCOCC2)cc1)N(C)C (stereo not given), Cc1cccc(N(C)C(=S)Oc2ccc3ccccc3c2)c1, NC(CO)(CO)CO, O=C1CCCCCN1SSN1CCCCCC1=O

AC50, active:
COc1ccc(-c2coc3cc(O)ccc3c2=O)cc1 0.143 µM, CCC(C)OC(=O)c1ccc(O)cc1 (stereo not given) 4.99 µM, CCC(=O)Oc1ccc(/C(CC)=C(\CC)c2ccc(OC(=O)CC)cc2)cc1 0.0132 µM, COc1ccc(C(Cl)=C(c2ccc(OC)cc2)c2ccc(OC)cc2)cc1 4.88 µM, O=C1Nc2ccccc2C1(c1ccc(O)cc1)c1ccc(O)cc1 6.61 µM, O=C(c1ccc(O)cc1)c1ccc(O)cc1O 1.29 µM

target: Estrogen receptor (Homo sapiens) (UniProt P03372); assay: OT_ERa_GFPERaERE_0480: Odyssey Thera (OT) 8-hour HeLa Transcription Induction Assay for Estrogen Receptor (AID 2283381; active means hit-call score of the fitted dose curve at least 0.9, where 1 is the maximum; inactive means score below 0.9)
Sequence (P03372 whole entry, looked up): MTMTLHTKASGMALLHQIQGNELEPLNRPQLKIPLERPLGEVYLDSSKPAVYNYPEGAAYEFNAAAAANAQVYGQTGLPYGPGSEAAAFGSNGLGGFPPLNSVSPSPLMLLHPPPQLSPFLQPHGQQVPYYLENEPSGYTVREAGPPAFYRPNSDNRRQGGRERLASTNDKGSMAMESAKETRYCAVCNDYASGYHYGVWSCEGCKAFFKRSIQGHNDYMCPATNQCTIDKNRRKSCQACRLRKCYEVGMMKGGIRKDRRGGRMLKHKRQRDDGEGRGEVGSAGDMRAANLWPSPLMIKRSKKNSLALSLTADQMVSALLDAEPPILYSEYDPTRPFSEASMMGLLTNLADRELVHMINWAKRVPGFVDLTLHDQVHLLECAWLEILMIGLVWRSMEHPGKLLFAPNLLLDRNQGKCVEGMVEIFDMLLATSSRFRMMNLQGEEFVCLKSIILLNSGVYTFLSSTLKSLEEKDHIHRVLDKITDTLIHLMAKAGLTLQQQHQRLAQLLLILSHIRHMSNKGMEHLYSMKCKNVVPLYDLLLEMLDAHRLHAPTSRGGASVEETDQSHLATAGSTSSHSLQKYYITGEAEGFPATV
Outline: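 Fluorescence microscopy with high-content image analysis measures ERE-driven GFP induction in HeLa cells at 8 h post-dose. Increases fitted against DMSO baseline.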

outcome, inactive:
C1=Cc2ccccc2C1, CCCCC/C=C\CCC=O, OC1CCCCCCCCCCC1, c1ccc2c(c1)ccc1cc3c(ccc4ccccc43)cc12, O=C(OCC1CCC2OC2C1)C1CCC2OC2C1 (stereo not given), C=C[Si](C)(C)O[Si](C)(C)C=C, CCCCCCC1(C)CCC(=O)O1 (stereo not given), CCCCOCCOC(=O)COc1nc(Cl)c(Cl)cc1Cl, NC(CO)(CO)CO, CCCCCc1ccc(Cl)cc1, CC(CC=O)CCCC(C)(C)O (stereo not given)
